Rango release inh: prevents RanGTP from dissociating the Rango-importin beta complex; O95149+P62826; 340,000 tested, 0.071% active; AID 540253; Biochemical FRET Rango-importin beta, RanGTP-induced dissociation; Potency, µM (doses to about 46.1 µM), inactives show at the top dose activity change, negative = inhibition; calls by dose curve; also: potency is read from the fitted curve at half-maximal effect; % of control where 0% means no effect; nearly all actives have a fitted effect of over 45% in size
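Two FRET readings bracket the reaction: one 5 min after compound meets Rango–importin beta, another 45 min after RanGTP-RCC1 (0.6 uM Ran, 0.2 uM RCC1, 2 mM GTP) is added. Only the second defines inhibition.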
VDR inhibitor: inhibitors of human vitamin D receptor; Potency, µM, for the others: max response, negative = inhibition, actives largely listed as inhibitors; P11473; VDR-SRC2-3 peptide fluorescence polarization, 2 h; 400,000 tested, 0.93% active; also: potency is read from the fitted curve at half-maximal effect; % is scaled to controls: 0 for no effect and ±100 for the full control effect
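After 23 nl compound addition and a short centrifugation, plates sat for 2 hours at ambient temperature; polarization of fluorescence then indicated loss of VDR binding to peptide SRC2-3.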
PLK1 PBD inh: inhibitors of human PLK1 polo-box domain binding; 360,000 tested, 2.8% active; P53350; Plk1 PBD binding of FITC phosphopeptide, fluorescence polarization; Potency, µM, inactives show max response, negative = inhibition, usual class: inhibitors; also: potency is read from the fitted curve at half-maximal effect; series mostly up to about 57 µM; % is scaled to controls: 0 for no effect and ±100 for the full control effect; nearly all actives have a fitted effect of over 65% in size
PI5P4K alpha inh: inhibitors of human PI5P4K alpha | P48426 | PI5P4Kalpha enzyme, ADP-Glo luminescence, 60 min; hits give low values | max response, % | 330,000 tested, 1.2% active | AID 652105; active = max response of -50% or lower; inconclusive = between -30% and -50%; inactive = -30% or higher; also: value at the top dose of about 77 µM; % is scaled to controls: 0 for no effect and ±100 for the full control effect
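qHTS, 1536-well: enzyme/substrate mix, compound by pin tool, 5 microM ATP final; RT 60 min; ADP-Glo reagents 1 (45 min) then 2 (30 min); luminescence.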
GCN5L2 inh: blocks human GCN5L2 histone acetyltransferase. 390,000 tested, 0.21% active. Q92830. Potency, µM (top dose mostly 58.9 µM), for the others: at the top dose activity change, negative = inhibition, most hits filed as inhibitors. GCN5L2 HAT assay, ThioGlo1 CoA-SH fluorescence; also: potency is read from the fitted curve at half-maximal effect; % is scaled to controls: 0 for no effect and ±100 for the full control effect
Target sequence (Q92830 whole entry, looked up): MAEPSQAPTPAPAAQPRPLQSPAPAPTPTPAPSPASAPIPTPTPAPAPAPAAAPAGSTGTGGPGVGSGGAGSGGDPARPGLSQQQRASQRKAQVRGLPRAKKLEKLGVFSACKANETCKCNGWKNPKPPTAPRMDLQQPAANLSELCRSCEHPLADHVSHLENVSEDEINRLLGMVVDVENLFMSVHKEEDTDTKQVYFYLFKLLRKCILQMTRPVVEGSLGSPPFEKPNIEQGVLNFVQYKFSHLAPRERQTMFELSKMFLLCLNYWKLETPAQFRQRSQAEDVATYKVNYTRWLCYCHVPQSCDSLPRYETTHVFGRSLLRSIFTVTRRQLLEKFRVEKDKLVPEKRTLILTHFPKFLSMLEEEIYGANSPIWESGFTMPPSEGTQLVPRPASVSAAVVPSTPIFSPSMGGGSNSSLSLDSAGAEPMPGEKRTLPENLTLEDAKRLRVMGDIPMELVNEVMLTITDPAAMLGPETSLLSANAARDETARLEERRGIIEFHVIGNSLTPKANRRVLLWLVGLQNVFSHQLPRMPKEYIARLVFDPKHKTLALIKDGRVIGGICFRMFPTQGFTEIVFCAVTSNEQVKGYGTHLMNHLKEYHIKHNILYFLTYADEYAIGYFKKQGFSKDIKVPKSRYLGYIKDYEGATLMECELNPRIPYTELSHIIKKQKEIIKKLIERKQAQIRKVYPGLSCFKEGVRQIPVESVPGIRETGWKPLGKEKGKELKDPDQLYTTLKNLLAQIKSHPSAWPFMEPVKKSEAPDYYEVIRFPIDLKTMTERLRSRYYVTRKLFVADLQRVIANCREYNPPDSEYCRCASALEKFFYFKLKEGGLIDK
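Free CoA generated was detected with ThioGlo1 (50uM) fluorescence at Ex340nm/Em540nm, read immediately and after 20 min at room temperature. Enzyme, 20 nM in HEPES pH 7.5 buffer, saw compounds 15 min before adding 75uM H3(1-25) peptide and 70uM acetyl-CoA.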
Rango complex inh: prevents formation of the Rango-importin beta complex; Q14974; Rango CFP/YFP FRET sensor + importin beta, 45 min; Potency, µM (titrated, usually from 92.2 µM), without a hit: top-dose inhibition of complex formation; 340,000 tested, 0.031% active; calls by dose curve;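 also: potency is read from the fitted curve at half-maximal effect; 0% = DMSO wells and 100% = buffer wells lacking importin beta; nearly all actives have a fitted effect of over 15% in size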
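FRET biosensor Rango (snurportin 1 IBB between N-terminal EYFP and C-terminal Cerulean), 50 nM in PBS/1 mM DTT/0.02% Tween-20/0.1% BSA, preincubated 5 min RT with compound; 0.125 microM importin beta added, 45 min RT, CFP/YFP FRET ratio read.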
Starred values were filed as active, the others as inactive; u = inconclusive; x = no result given. Hits are enriched below; roughly 3.6% of the tested compounds scored in any of these assays. Unless noted, calls follow the shape of the dose curve; as a rule, active = well fitted curve in the direction sought with a large enough effect; inconclusive = small, poorly fitted or top-dose-only effect, or another doubt; inactive = no such curve, though single readings can be large; an effect the other way counts as inactive or inconclusive.

SMILES	Rango release inh	VDR inhibitor	PLK1 PBD inh	PI5P4K alpha inh	GCN5L2 inh	Rango complex inh
CN1C(=O)CC(=O)N(C)c2cc(S(=O)(=O)N(C)Cc3ccccc3)ccc21	-14%	u	7.5µM*	-10	-9%	0%
Nc1ccccc1SC/C=C/CSc1ccccc1N	-15%	-23%	12µM*	6	0%	1%
COC(=O)[C@@]1(Cc2ccc(OC)cc2)[C@@H]2C(=CC(=O)[C@H]2CC(=O)C(=O)N(C)C)CN1C(=O)c1ccccc1	-23%	79µM*	-14%	-5	-4%	2%
S=c1[nH]nc(-c2cc(-c3ccccn3)nc3ccccc23)o1	-17%	-22%	u	u	-20%	u
CCOc1cc(N2C(=O)CC3CS(=O)(=O)CC32)c(OCC)cc1NC(=O)c1ccccc1 (stereo not drawn)	-15%	u	3µM*	u	-4%	2%
Cc1ccc(C(=O)NNC(=S)NC(=O)COc2ccccc2)cc1	2%	-7%	27µM*	x	-4%	1%
CS(=O)(=O)c1cc([N+](=O)[O-])c(Sc2nc3ccccc3[nH]2)c([N+](=O)[O-])c1	3%	35µM*	1.5µM*	x	1%	3%
O=C(c1cccnc1Cl)N1CCOCC1	-1%	u	19µM*	u	-3%	-1%
O=C(Oc1ccccc1)c1ccc(NC(=O)c2ccco2)cc1	-6%	-22%	24µM*	-20	-7%	0%
Nc1nc2c(F)c(F)c(F)cc2s1	-13%	8%	27µM*	u	-12%	0%
CCc1ccc(CNC(=O)c2ccc(NC(=O)N3CC(C)Sc4ccccc43)cc2)cc1 (stereo not drawn)	x	15%	x	x	-3%	x
CCOc1ccc(N(CC)S(=O)(=O)N2CCCC(C(=O)Nc3ccc(OC)c(OC)c3)C2)cc1 (stereo not drawn)	x	6%	x	x	-4%	x
CCOC(=O)CSC1=C(C#N)C(c2ccc(C)s2)CC(=O)N1 (stereo not drawn)	9%	8%	3%	x	-4%	-5%
Cc1ccc(C)c(NC(=O)N2CCN(C(=O)c3nsc4ccccc34)CC2)c1	x	4%	x	x	-8%	x
COS(C)(=O)=O	x	2%	x	x	-9%	x
CC(=O)N1CCc2c(sc(NC(=O)CN3C(=O)c4ccccc4C3=O)c2C(N)=O)C1	-14%	-25%	-28%	-77*	-6%	2%
Cc1cc2c(n1-c1ccc(C(=O)NCC(C)c3ccccc3)cc1)CCCC2 (stereo not drawn)	x	16%	x	x	2%	x
CC(/C=N/NC(=O)c1ccc(CN2c3cccc4cccc(c34)S2(=O)=O)cc1)c1ccccc1 (stereo not drawn)	-14%	-15%	u	u	-22%	1%
CN1C(=O)c2oc3ccccc3c(=O)c2C1c1ccncc1 (stereo not drawn)	u	79µM*	27µM*	0	0%	5%
CCC(Oc1ccccc1)C(=O)Nc1ccc(O)c(-c2nc3cc(C)ccc3o2)c1 (stereo not drawn)	x	5%	x	x	u	x
COc1cc(NC(=O)CSc2nc3nc(C)c(Cc4ccccc4)c(C)n3n2)cc(OC)c1OC	x	11%	x	x	-1%	x
Cc1ccc(-c2noc(-c3ccccc3NC(=O)C3CC(=O)N(c4ccc(C)cc4)C3)n2)cc1 (stereo not drawn)	x	7%	x	x	-1%	x
CC(=O)c1ccc(NC(=O)C(C)n2c3ccccc3c3nc(=O)cc(C)n32)cc1 (stereo not drawn)	0%	-18%	-6%	1	u	0%
CCOc1ccc(NC(=O)NCc2ccc3c(c2)CCN3C(C)=O)cc1	x	0%	x	x	2%	x
O=c1cc(NCCc2ccccc2)c2ccccc2o1	15%	-14%	24µM*	7	-9%	1%
CCn1nc(C)c2c(-c3ccccc3)cc(=O)n(C(C)C(=O)NCCC(C)C)c21 (stereo not drawn)	x	12%	x	x	-6%	x
CCCC1(C)C(C#N)(C#N)C1(C#N)C#N	x	10µM*	x	x	-17%	x
C#Cc1cccc(Nc2ncnc3cc(OC)c(OC)cc23)c1	x	-2%	x	x	-15%	x
Cc1cccc(CCNC(=O)c2sc3nc4n(c(=O)c3c2C)CCCC4)c1	x	-3%	x	x	-1%	x
Cc1ccc(C(=O)Oc2ccc(C(=O)COC(=O)C3CC(=O)N(Cc4ccco4)C3)cc2)cc1 (stereo not drawn)	-6%	-16%	u	u	-18%	-4%

Compound activity as filed in PubChem.
